Screening results as filed in PubChem BioAssay.
PKM2 activator = qHTS Assay for Activators of Human Muscle isoform 2 Pyruvate Kinase; Pyruvate kinase PKM (Homo sapiens), P14618; purified PKM2, Kinase-Glo ATP luminescence, activation; response scale: 0% is enzyme alone, no compound; Potency, µM (titrated, usually from 57.5 µM), most hits filed as activators; 0.34% of 260,000 active; note: nearly all actives have a fitted effect of over 55% in size
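ATP formation by purified human PK-M2, quantified via coupled luciferase luminescence after 1 h at room temperature with 0.1 mM ADP and 0.5 mM PEP final.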
Chronic BCR inh = qHTS Assay to Find Inhibitors of Chronic Active B-Cell Receptor Signaling; ABC-DLBCL IkBa-CBG/CBR reporter, luminescence ratio, 4 h; Potency, µM (series often up to 46.1 µM), usual class: inhibitors; 0.05% of 340,000 active; AID 493014, 2011; active = well fitted inhibition curve with a large enough effect in the signal ratio, with a control signal flat, not every such curve was filed as active; inconclusive = small, poorly fitted or top-dose-only effect, or effect the other way, or a change in a side signal; the % refers to the signal ratio
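Cell line TMD8 (human ABC DLBCL), stably expressing tet-inducible CBG68-IkBa fusion and CBR; IMDM/0.5% FBS; cpd up to 46 uM; dox induction, 4 h, 37C/5% CO2; dual luminescence; green/red ratio; MG132 control.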
Pin1 inh = qHTS Assay to Find Inhibitors of Pin1 | Pin1 FP peptide displacement, HiFluor488, 10 min | 0.009% of 390,000 active | AID 504891, 2011 | Potency, µM (top dose mostly 115 µM), hits mostly inhibitors | Peptidyl-prolyl cis-trans isomerase NIMA-interacting 1 (Homo sapiens), Q13526; active = well fitted inhibition curve with a large enough effect in the polarisation, with a control signal flat, not every such curve was filed as active; inconclusive = small, poorly fitted or top-dose-only effect, or effect the other way, or a change in a side signal; inactive = no such curve, though single readings can be large or run the other way; the % refers to the polarisation
Target sequence (Q13526 whole entry, looked up): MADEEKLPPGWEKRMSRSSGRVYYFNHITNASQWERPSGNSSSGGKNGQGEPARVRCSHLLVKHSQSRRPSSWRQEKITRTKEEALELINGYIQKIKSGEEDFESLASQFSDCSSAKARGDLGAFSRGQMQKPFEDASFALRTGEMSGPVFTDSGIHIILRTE
B2AR arrestin = qHTS assay of beta-arrestin-biased ligands of beta2-adrenergic receptor; Potency, µM (highest dose often 46.1 µM), actives largely listed as activators; 0.02% of 330,000 active; AID 492947, 2010; Beta-2 adrenergic receptor (Homo sapiens), P07550; beta-arrestin recruitment to beta2AR, cell-based reporter; note: nearly all actives have a fitted effect of over 65% in size
Target sequence (P07550 whole entry, looked up): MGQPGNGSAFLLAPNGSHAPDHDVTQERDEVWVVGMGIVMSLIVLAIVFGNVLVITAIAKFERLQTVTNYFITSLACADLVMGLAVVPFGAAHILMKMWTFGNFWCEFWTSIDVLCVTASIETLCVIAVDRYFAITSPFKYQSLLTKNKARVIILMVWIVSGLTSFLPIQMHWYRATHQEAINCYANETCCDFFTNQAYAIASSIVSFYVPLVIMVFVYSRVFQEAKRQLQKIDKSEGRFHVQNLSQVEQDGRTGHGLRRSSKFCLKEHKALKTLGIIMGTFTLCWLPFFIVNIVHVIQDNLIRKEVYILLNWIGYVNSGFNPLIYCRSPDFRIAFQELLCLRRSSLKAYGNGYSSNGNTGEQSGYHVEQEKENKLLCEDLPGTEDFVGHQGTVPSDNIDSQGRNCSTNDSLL
miR-21 reporter = qHTS Assay for Modulators of miRNAs and/orActivators of miR-21; HeLa miR-21 FLuc reporter, luciferase, 48 h; Potency, µM (series often up to 38.3 µM), hits mostly activators; 340,000 tested, under 10 active; AID 2288, 2010;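 note: miR-21 action dims this reporter so a rising signal means less miR-21 action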
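HeLa cells endogenously expressing miR-21, stably carrying CMV-driven firefly luciferase with a downstream miR-21 binding site, 2000 cells/well. Titrations up to approximately 40 uM, 48 hours; luciferase luminescence read.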
PINK1 expr mod = A Quantitative High throughput Screen to Identify Chemical Modulators of PINK1 Expression; PINK1 immunofluorescence, high-content cytometry, 24 h; Potency, µM (doses to about 76.6 µM), hits mostly activators; 0.2% of 410,000 active; AID 624263, 2012; active = well fitted activation curve with a large enough effect; inconclusive = small, poorly fitted or top-dose-only effect; cell line not stated here; note: nearly all actives have a fitted effect of over 65% in size
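Stable cell line, 250 cells/well, 12 h attachment; compounds pinned at 5 concentrations, 24 h; CCCP control. Fixed with nuclear dye, primary antibodies 12 h at 10 degrees C, secondary plus cell stain; laser-scanning cytometer read.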
A number is an active result. Sampled rows, rich in hits. Any-hit rate of the full collection: about 0.46%. Unless noted, calls come from the whole dose curve; as a rule, active = well fitted curve in the direction sought with a large enough effect; inconclusive = small, poorly fitted or top-dose-only effect, or another doubt; inactive = no such curve, though single readings can be large; an effect the other way counts as inactive or inconclusive.

Screening CCCCNc1c(-c2ccc(SC3CCCCC3)c(OC)c2)nc2ccc(C)cn12 returned Chronic BCR inh inactive, Pin1 inh inactive, B2AR arrestin inactive and PINK1 expr mod 25.1µM.
`COc1ccc(S(=O)(=O)N2CCCN(CC(=O)Nc3ccc(OC)c(Cl)c3)CC2)cc1` gave PKM2 activator 20µM, Chronic BCR inh inactive, Pin1 inh inactive, B2AR arrestin inactive, miR-21 reporter inactive and PINK1 expr mod inactive.
Screening Cn1c(=O)c2[nH]c(-c3ccccc3)c(O)c2n(C)c1=O returned PKM2 activator 1.41µM, Chronic BCR inh inactive, B2AR arrestin inactive, miR-21 reporter inactive and PINK1 expr mod inactive.
For Cc1ccc(N/C=C/c2onc(C)c2[N+](=O)[O-])cc1 the results were PKM2 activator inactive, Chronic BCR inh inconclusive, Pin1 inh inactive, B2AR arrestin inactive, miR-21 reporter inactive and PINK1 expr mod inactive.
Screening Oc1c(C=Nc2cccc3cccnc23)sc2ccccc12 returned PKM2 activator inactive, Chronic BCR inh inconclusive, B2AR arrestin inactive and miR-21 reporter inactive.
`O=c1c2ccccc2nc2sc(NCc3ccccc3)nn12` gave Pin1 inh inactive.
For CCCCNc1c(-c2ccc(OC)c(SC3CCCCC3)c2)nc2ccc(C)cn12 the results were Chronic BCR inh inactive, Pin1 inh inconclusive, B2AR arrestin inactive and PINK1 expr mod inconclusive.
`CCC(C)Sc1ccc(-c2nc3ccc(C)cn3c2NCc2ccccc2)cc1OC` (configuration not stated) gave Chronic BCR inh inconclusive, Pin1 inh inactive, B2AR arrestin inactive and PINK1 expr mod 15.8µM.
`O=S1(=O)N=C(Sc2cccc3cccnc23)c2ccccc21` gave Pin1 inh inactive.
`O=c1[nH]c2ccc([N+](=O)[O-])cc2nc1/C=C(\O)c1ccccc1` gave PKM2 activator inactive, Chronic BCR inh inactive, Pin1 inh inconclusive, B2AR arrestin inactive, miR-21 reporter inactive and PINK1 expr mod 28.2µM.
For C/C(O)=C/c1nc2ccccc2[nH]c1=O the results were PKM2 activator inactive, Chronic BCR inh inconclusive, Pin1 inh inactive, B2AR arrestin inactive, miR-21 reporter inactive and PINK1 expr mod inactive.
C/C(=C\c1ccco1)CN1CCOc2ccc(CN3CCC(Oc4cccnc4)CC3)cc2C1 was read as PINK1 expr mod inactive.
Screening Cc1cccc(/N=C/c2sc3ccccc3c2O)n1 returned PKM2 activator inactive, Chronic BCR inh inconclusive, Pin1 inh inactive, B2AR arrestin inactive, miR-21 reporter inactive and PINK1 expr mod 44.7µM.
`NNC(=O)c1cc2sccc2s1` gave PKM2 activator inactive, Chronic BCR inh 17.8µM, Pin1 inh inactive, B2AR arrestin inactive, miR-21 reporter inconclusive and PINK1 expr mod inactive.
COc1cc(/C=C2\SC(=O)N(c3cccc(Cl)c3)C2=O)cc([N+](=O)[O-])c1O was read as PKM2 activator 7.94µM, Chronic BCR inh inactive, B2AR arrestin inactive, miR-21 reporter inactive and PINK1 expr mod inactive.
`CC(C)Cc1cc(C(=O)NCC2Cc3cc(F)cc(-c4ccccn4)c3O2)no1` (configuration not stated) gave PINK1 expr mod inactive.
For O=S(=O)(c1ccc2c(c1)OCCO2)N1CCC(n2cnc3cc(F)ccc32)CC1 the results were PKM2 activator 7.08µM, Chronic BCR inh inconclusive, Pin1 inh inconclusive, B2AR arrestin inactive, miR-21 reporter inactive and PINK1 expr mod inactive.
For Cc1ccc2cc(CN(Cc3ccco3)C(=O)c3ccco3)c3nnnn3c2c1 the results were PKM2 activator 15.8µM, Chronic BCR inh inactive, Pin1 inh inconclusive, B2AR arrestin inactive, miR-21 reporter inactive and PINK1 expr mod inactive.
Screening CCn1c(-c2cccc(OC)c2)nc2cc(NC(C)=O)cc(C(=O)N(C)CC3COCCO3)c21 (configuration not stated) returned PINK1 expr mod inactive.
`O=C1/C(=C/c2ccc(O)cc2)SC(=S)N1Cc1cccnc1` gave PKM2 activator inactive, Chronic BCR inh inactive, Pin1 inh inactive, B2AR arrestin inactive, miR-21 reporter inactive and PINK1 expr mod 35.5µM.
c1ccc2c(c1)ccc1nnc(SCc3ccc4c(c3)OCCO4)n12 was read as PKM2 activator 22.4µM, Chronic BCR inh inactive, Pin1 inh inactive, B2AR arrestin inactive, miR-21 reporter inactive and PINK1 expr mod inactive.
For Cc1cccc(C)c1N/C=C/c1onc(C)c1[N+](=O)[O-] the results were PKM2 activator inactive, Pin1 inh inactive, miR-21 reporter inactive and PINK1 expr mod 39.8µM.
`OC1(c2ccc3c(c2)CN(Cc2nccs2)CCO3)CCN(c2ccccc2F)CC1` gave PINK1 expr mod inactive.
Screening CCC(C)Sc1cc(-c2nc3cc(C)ccn3c2NC2CCCCC2)ccc1OC (configuration not stated) returned Chronic BCR inh inactive, Pin1 inh inconclusive, B2AR arrestin inactive and PINK1 expr mod 12.6µM.
Screening O=S(=O)(c1ccc2c(c1)OCCO2)N1CCC(n2nnc3cc(F)ccc32)CC1 returned PKM2 activator 8.91µM, Chronic BCR inh inactive, Pin1 inh inactive, B2AR arrestin inactive, miR-21 reporter inactive and PINK1 expr mod inactive.
For CC(C)c1c(C(=O)NCC(C)(C)N2CCOCC2)cnn1-c1nccc(-c2cccs2)n1 the results were PINK1 expr mod inactive.
For Cc1ccc(S(=O)(=O)N2CCC(n3nnc4cc(C)ccc43)CC2)cc1 the results were PKM2 activator inactive, Chronic BCR inh inactive, Pin1 inh inactive, B2AR arrestin inactive, miR-21 reporter inactive and PINK1 expr mod inactive.
Screening Cc1ccc(-c2nc3ncccn3c2Nc2ccccc2C)o1 returned PKM2 activator 11.2µM, Chronic BCR inh inactive, Pin1 inh inactive, B2AR arrestin inactive, miR-21 reporter inactive and PINK1 expr mod inactive.
For Cn1c(=O)c2[nH]c(-c3ccccc3Cl)c(O)c2n(C)c1=O the results were PKM2 activator inconclusive, Chronic BCR inh inconclusive, Pin1 inh inconclusive, B2AR arrestin inactive, miR-21 reporter inactive and PINK1 expr mod inactive.
CC(=O)NNC(=O)c1cc2sccc2s1 was read as PKM2 activator inactive, Chronic BCR inh inactive, Pin1 inh inactive, B2AR arrestin inactive, miR-21 reporter inactive and PINK1 expr mod inactive.
Screening COc1cc(CC(=O)OCC(=O)Nc2ccc(S(=O)(=O)N3CCCC3)cc2)cc(OC)c1OC returned PKM2 activator 20µM, Chronic BCR inh inactive, Pin1 inh inactive, B2AR arrestin inactive, miR-21 reporter inactive and PINK1 expr mod inactive.
